Here are results for 5 molecules from PubChem BioAssay.

A short description of experiment [1]: compounds binding Alexa647 anti-His antibody – biochemical, small-molecule microarray, 635 nm fluorescence, artefact control for SMM control protein annotation, primary screen (AID 1128).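 Also: score merges feature fluorescence with signal-to-noise for each printed compound spot.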 The following applies: higher = more signal.
The subject of experiment [2] is Human papillomavirus type 1a E7 protein (residues 1-88). Nature of the experiment: HPV1a E7 small-molecule binders, primary screen, biochemical, small-molecule microarray, residues 1-88, 635 nm (AID 1129). The following applies: small-molecule microarray binding, fluorescence 635 nm; higher = more signal.
For experiment [3], the target named is Focal adhesion kinase 1 (Homo sapiens) (UniProt Q05397). In words: PTK2 protein binding on printed compound slides – biochemical, small-molecule microarray, 635/667 nm fluorescence, BSA, DTT, primary screen (AID 1130).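 Also: composite of spot emission at 667 nm and signal to noise over triplicate slides.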 Conditions: 635 nm fluorescence, higher = more signal.
Focal adhesion kinase 1 (Homo sapiens), sequence (Q05397 whole entry, looked up): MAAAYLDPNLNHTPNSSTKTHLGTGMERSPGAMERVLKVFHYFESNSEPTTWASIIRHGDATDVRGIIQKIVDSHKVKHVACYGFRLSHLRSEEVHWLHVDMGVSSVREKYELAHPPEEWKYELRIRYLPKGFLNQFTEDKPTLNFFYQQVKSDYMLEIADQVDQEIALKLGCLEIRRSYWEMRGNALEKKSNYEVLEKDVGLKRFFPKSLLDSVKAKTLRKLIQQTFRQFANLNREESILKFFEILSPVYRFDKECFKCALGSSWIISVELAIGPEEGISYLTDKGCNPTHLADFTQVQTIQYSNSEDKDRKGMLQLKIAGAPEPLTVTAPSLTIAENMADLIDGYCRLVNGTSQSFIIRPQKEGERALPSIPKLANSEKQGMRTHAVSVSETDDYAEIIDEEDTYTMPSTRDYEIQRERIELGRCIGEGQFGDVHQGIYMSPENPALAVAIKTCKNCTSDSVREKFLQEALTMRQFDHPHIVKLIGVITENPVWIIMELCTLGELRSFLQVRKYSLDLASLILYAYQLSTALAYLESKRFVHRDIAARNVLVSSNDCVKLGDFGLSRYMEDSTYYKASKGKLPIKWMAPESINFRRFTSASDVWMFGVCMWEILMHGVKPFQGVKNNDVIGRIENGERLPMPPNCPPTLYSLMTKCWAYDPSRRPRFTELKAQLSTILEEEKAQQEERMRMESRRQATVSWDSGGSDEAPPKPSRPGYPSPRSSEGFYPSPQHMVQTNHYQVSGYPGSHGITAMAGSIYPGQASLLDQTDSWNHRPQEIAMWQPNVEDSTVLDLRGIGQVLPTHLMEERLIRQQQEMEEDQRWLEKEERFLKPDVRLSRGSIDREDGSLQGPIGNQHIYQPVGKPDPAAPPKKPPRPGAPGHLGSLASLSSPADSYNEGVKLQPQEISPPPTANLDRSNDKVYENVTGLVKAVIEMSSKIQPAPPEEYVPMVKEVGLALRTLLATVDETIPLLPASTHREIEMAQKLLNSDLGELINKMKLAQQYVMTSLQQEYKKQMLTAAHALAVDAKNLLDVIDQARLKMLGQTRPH
The test system of experiment [4] is Fibrinogen (Alexa647-labelled). In words: Alexa647-fibrinogen binding to printed small molecules – biochemical, small-molecule microarray, 635/667 nm fluorescence, artefact control for SMM control-protein annotation, profiling panel (AID 1131).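 Also: z-score merges 667 nm fluorescence with per-spot signal-to-noise over triplicate slides.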 The following applies: fibrinogen-A647 binding fluorescence, higher = more signal.
The target in experiment [5] is Follistatin (Homo sapiens) (UniProt P19883). Nature of the experiment: FST protein binding to printed compounds – biochemical, small-molecule microarray, 635/667 nm fluorescence, primary screen (AID 1132). Conditions: 635 nm fluorescence, higher = more signal.
Follistatin (Homo sapiens), sequence (P19883 whole entry, looked up): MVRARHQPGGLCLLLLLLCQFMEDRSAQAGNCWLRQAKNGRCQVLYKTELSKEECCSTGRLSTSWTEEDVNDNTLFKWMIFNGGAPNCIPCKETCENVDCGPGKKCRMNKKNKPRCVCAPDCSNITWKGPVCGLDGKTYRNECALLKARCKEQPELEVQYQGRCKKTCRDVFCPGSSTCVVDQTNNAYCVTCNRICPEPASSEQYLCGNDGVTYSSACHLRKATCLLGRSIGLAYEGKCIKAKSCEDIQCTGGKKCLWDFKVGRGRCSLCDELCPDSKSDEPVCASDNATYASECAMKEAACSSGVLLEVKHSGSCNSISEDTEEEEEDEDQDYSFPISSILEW
In experiment [6] the target is Fibroblast growth factor 2 (Homo sapiens) (UniProt P09038). Nature of the experiment: basic fibroblast growth factor binding to printed compounds – biochemical, small-molecule microarray, 635/667 nm fluorescence, primary screen (AID 1133). The following applies: FGF2, fluorescence 635/667, higher = more signal.
Fibroblast growth factor 2 (Homo sapiens), sequence (P09038 whole entry, looked up): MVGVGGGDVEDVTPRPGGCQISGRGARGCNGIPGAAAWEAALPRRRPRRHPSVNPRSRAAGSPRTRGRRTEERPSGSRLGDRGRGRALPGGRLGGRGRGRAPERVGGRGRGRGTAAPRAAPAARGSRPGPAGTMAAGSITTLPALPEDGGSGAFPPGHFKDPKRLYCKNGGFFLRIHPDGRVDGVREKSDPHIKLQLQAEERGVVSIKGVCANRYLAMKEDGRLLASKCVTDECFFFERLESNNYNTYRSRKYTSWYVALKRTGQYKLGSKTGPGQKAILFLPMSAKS
Experiment [7] can be described thus: JC-1 mitochondrial potential readout, lung cancer cells – cell-based, A549, JC-1 fluorescence, basal, 24 h, 100 nL, profiling panel (AID 1138).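 Also: A549 lung adenocarcinoma cells under basal conditions with no added stimulus; test concentration not given here.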 The following applies: higher = more signal.
Experiment [8] has as its system Lefty1. In words: Lefty1 protein binding to printed compounds – biochemical, small-molecule microarray, 635/667 nm fluorescence, primary screen (AID 1139). Conditions: fluorescence 635/667, higher = more signal.
For experiment [9], the system named is wheat germ agglutinin (Triticum aestivum), Alexa647-labelled. Nature of the experiment: Alexa647-WGA lectin binding to printed small molecules – biochemical, small-molecule microarray, 635/667 nm fluorescence, artefact control for SMM control-protein annotation, profiling panel (AID 1140).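 Also: score merges 667 nm feature emission with signal to noise over triplicate slides.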 Conditions: WGA-A647 binding, 635 nm fluorescence, higher = more signal.

The target of experiment [10] is Luciferin 4-monooxygenase (Photinus pyralis) (UniProt P08659). Nature of the experiment: inhibition of purified Photinus pyralis luciferase – biochemical, luminescence, purified enzyme, 2006 set, primary screen (AID 1141).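 Also: cell-free assay with purified firefly luciferase at 100 ng per well in PBS; test concentration not given here.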 The following applies: purified firefly luciferase, SteadyGlo luminescence, 30 min; higher = more signal, called active from +8 up or from −8 down.
Luciferin 4-monooxygenase (Photinus pyralis), sequence (P08659 whole entry, looked up): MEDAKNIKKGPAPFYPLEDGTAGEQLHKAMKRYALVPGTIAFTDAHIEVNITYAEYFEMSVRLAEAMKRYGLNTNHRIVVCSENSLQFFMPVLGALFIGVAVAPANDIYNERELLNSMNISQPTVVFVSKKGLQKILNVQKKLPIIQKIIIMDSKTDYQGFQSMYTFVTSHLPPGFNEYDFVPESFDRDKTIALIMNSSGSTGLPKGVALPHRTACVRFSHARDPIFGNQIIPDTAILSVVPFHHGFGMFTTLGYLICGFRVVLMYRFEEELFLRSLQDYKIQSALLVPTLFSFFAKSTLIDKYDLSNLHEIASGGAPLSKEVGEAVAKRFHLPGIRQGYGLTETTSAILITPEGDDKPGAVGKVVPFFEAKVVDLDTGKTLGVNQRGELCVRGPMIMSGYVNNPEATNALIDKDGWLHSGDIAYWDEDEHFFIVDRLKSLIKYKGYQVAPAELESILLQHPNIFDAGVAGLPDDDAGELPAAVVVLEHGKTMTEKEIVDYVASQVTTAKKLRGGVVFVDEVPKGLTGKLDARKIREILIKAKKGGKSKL

In experiment [11] the test system is Wnt5a (protein binding on small-molecule microarray). Nature of the experiment: small molecules binding Wnt5a protein – biophysical, small-molecule microarray, 635/667 nm fluorescence, primary screen (AID 1142).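 Also: fluorescence read at 667 nm with signal to noise per printed feature.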 Conditions: 635 nm fluorescence, higher = more signal.
The nature of experiment [12]: ATP-based viability of Huh7 replicon cells – cell-based, CellTiter-Glo luminescence, basal, 48 h, cytotoxicity control for HCV replication inhibitor project, primary screen (AID 1143).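 Also: Huh7 hepatoma cells carrying a hepatitis C replication reporter with no stimulus; test concentration not given here.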 The following applies: higher = more signal, called active from +8 up or from −8 down. On the technique in general: A replicon is a self-replicating genome or part of one, used to study replication in cells.

The nature of experiment [13]: Pseudomonas biofilm growth suppression – PAO1 strain, BacTiter-Glo luminescence, LB-PBS, primary screen (AID 1144). Conditions: P. aeruginosa PAO1 biofilm, 12 h, higher = more signal.
Experiment [14] can be described thus: basal CRE-LacZ reporter activity in PC12 – cell-based, unstimulated, primary screen (AID 1145). The following applies: no forskolin, luminescence, 4.5 h, higher = more signal, called active from +8 up or from −8 down.
The nature of experiment [15]: forskolin-driven CRE-LacZ activity in PC12 – cell-based, CRE-LacZ reporter, forskolin-stimulated, primary screen (AID 1146).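 Also: PC12 cells with 6xCRE LacZ reporter stimulated by forskolin 10 µM; beta-galactosidase reporter signal reflecting CREB driven transcription.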 Conditions: luminescence, 4.5 h, higher = more signal, called active from +8 up or from −8 down.
Experiment [16] concerns the target Streptavidin (Streptomyces avidinii) (UniProt P22629). Nature of the experiment: compounds binding control protein streptavidin – biophysical, small-molecule microarray, 635/667 nm fluorescence, artefact control for SMM compound annotation, primary screen (AID 1147).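 Also: signal reflects streptavidin binding to arrayed compounds as a control protein.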 The following applies: higher = more signal.
Experiment [17] in a line: probe aInhba binding on compound microarray – biochemical, small-molecule microarray, 635/667 nm fluorescence, primary screen (AID 1148).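 Also: score merges 667nm spot fluorescence with signal-to-noise for antibody binding to printed compounds.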 The following applies: higher = more signal.
Experiment [18] deals with Torsin-1A (Homo sapiens) (UniProt O14656). Nature of the experiment: TOR1A wild-type binding on microarray – cell lysate, small-molecule microarray, lysate, 635/667 nm, primary screen (AID 1149). The following applies: COS7 hTOR1A-WT lysate, 635 nm fluorescence, higher = more signal.
Torsin-1A (Homo sapiens), sequence (O14656 whole entry, looked up): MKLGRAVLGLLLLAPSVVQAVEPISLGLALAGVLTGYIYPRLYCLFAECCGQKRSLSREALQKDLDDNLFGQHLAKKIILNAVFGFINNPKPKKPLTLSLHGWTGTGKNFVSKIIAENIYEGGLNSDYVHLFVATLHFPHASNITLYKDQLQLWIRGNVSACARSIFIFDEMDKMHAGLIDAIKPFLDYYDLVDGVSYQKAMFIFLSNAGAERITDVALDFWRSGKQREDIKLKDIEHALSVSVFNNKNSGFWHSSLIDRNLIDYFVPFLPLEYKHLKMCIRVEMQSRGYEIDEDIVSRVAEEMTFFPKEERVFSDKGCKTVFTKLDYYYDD
Experiment [19] has the same target. In words: torsin A mutant lysate binding on microarrays – cell lysate, small-molecule microarray, COS7 lysate, 635/667 nm fluorescence, primary screen (AID 1150).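 Also: score pools 667 nm emission and signal to noise measuring lysate protein binding.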 Conditions: COS7 hTOR1A mutant lysate, 635 nm fluorescence, higher = more signal.
The test system of experiment [20] is Sonic hedgehog protein (Shh). In words: Sonic hedgehog microarray binding compounds – biochemical, small-molecule microarray, 635/667 nm fluorescence, primary screen (AID 1151).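 Also: Shh protein binding to compounds spotted on small-molecule microarray slides; score combines spot fluorescence intensity with signal-to-noise across triplicate slides.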 The following applies: 635 nm fluorescence, higher = more signal.

SMILES strings stand for the structures. The source made the active and inactive calls. Unless noted, no rule for the calls is given here.

Streptavidin (Streptomyces avidinii), sequence (P22629 whole entry, looked up): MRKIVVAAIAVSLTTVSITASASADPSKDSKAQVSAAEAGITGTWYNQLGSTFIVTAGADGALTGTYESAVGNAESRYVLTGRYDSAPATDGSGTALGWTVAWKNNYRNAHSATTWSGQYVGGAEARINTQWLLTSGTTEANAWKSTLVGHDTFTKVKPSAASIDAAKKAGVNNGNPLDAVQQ

For `COCCNC(=O)OCC1CCCC2(CC(OC(=O)NCCc3ccc(F)cc3)CC(CCC(=O)N[C@@H](C)C(=O)OC)O2)O1` (stereo not given in full), the composite z-score in experiment [1] stood at 1; in experiment [2] it was 1.12; in [3], 0.104; in experiment [4] it was 0.895; in [5], 1.26; in [6] it was 1.18. Moreover, the composite z-score in [8] is 0.969; in [9], 0.618; in experiment [11], 0.156; in experiment [16], 0.753; in [17], -0.128; in [18] it was 0.267. The composite z-score in experiment [19] was -0.0343; in [20], 1.09. Also, the z-score in experiment [7] is 1.28; in experiment [10], 0.349 (inactive); in experiment [12], -0.126 (inactive); in [13], 0.252 (inactive); in experiment [14], 0.374 (inactive); in experiment [15], -0.448 (inactive).
In the case of `COc1cccc([C@H]2Oc3ccc(OC)cc3C(=NO[C@H](C)c3cn([C@@H]4COC[C@H]4O)nn3)[C@@H]2O)c1`, the composite z-score in experiment [1] was 0.899; in [2] it was -0.949; in [3], -0.624; in experiment [4] it was -0.0637; in experiment [5], -1.16; in experiment [6], -0.805. The composite z-score was -0.601 in [8]; 0.0665 in experiment [9]; -0.104 in experiment [11]; 1.44 in [16]; -0.182 in [17]; -0.102 in experiment [18]. Besides, the composite z-score in [19] is -0.119; in experiment [20] it was -0.223. Moreover, the z-score in experiment [7] is -1.16; in [10], 0.825 (inactive); in experiment [12], -2.16 (inactive); in experiment [13], -0.302 (inactive); in experiment [14], 6.84 (inactive); in experiment [15] it was 0.258 (inactive).
As for `CCN1C(=O)[C@H]2[C@H]3[C@H](O)[C@H](O)CC(=NOC[C@@H](C)[C@H](OCc4ccccc4)C(C)C)[C@@H]3CC[C@H]2C1=O`, the composite z-score in experiment [1] was 0.0486; in experiment [2] it was 0.472; in experiment [3], -0.0745; in experiment [4] it was 0.58; in experiment [5] it was -0.0316; in experiment [6], -0.109. The composite z-score in [8] is 0.192; in [9], 0.564; in [11], 0.0339; in experiment [16], 0.251; in experiment [17] it was -0.0458; in experiment [18], 0.221. The composite z-score worked out at 1.05 in experiment [19] and 0.119 in [20]. The z-score was -0.925 in [7]; 0.646 (inactive) in [10]; -0.994 (inactive) in experiment [12]; 0.683 (inactive) in [13]; 0.513 (inactive) in experiment [14]; 0.435 (inactive) in experiment [15].
In the case of `NC(=O)NCC#Cc1ccc2c(c1)[C@]1(C(=O)N2)[C@H](c2ccc(O)cc2)N2[C@H](c3ccccc3)[C@H](c3ccccc3)OC(=O)[C@H]2[C@@H]1C(=O)N1CCCCCCC1`, the composite z-score in experiment [1] is 0.687; in [2], 0.564; in experiment [3], -0.222; in experiment [4], 0.161; in experiment [5] it was 1.34; in [6], 0.25. Also, the composite z-score was 1.02 in experiment [8]; 0.604 in experiment [9]; 0.2 in [11]; 0.393 in [16]; 1.23 in [17]; -0.067 in experiment [18]. Further, the composite z-score was determined as 0.609 in experiment [19] and 1.06 in experiment [20]. In addition, the z-score in [7] was 0.296; in experiment [10], 0.363 (inactive); in experiment [12], -0.502 (inactive); in experiment [13] it was -0.75 (inactive); in experiment [14], -0.231 (inactive); in experiment [15], -0.674 (inactive).
`CCCNC(=O)OC[C@H]1O[C@H](CCON=CC[C@@H]2C=C[C@H](OC(C)=O)[C@@H](COC(C)=O)O2)C=C[C@@H]1Oc1ccc(OC)cc1`: the composite z-score in [1] is 0.731; in [2] it was 0.535; in experiment [3], 0.474; in experiment [4] it was 0.733; in [5], 0.461; in experiment [6] it was 0.693. Further, the composite z-score in [8] is 0.561; in experiment [9], 0.462; in experiment [11], 0.371; in experiment [16] it was 0.0822; in [17], -0.128; in experiment [18] it was -0.475. In addition, the results for the composite z-score in experiment [19] and in experiment [20] were 0.0275 and 0.535, respectively. The z-score in experiment [7] was -1.16; in experiment [10], 0.985 (inactive); in experiment [12], 0.0377 (inactive); in [13] it was 0.348 (inactive); in experiment [14], 0.345 (inactive); in experiment [15], 0.391 (inactive).
